Reference: article PMC5540273 (PLoS ONE, 2017)
Several values for one entry are separate records, joined by “and”; a condition that tells them apart may be missing. Identical values can stand only once. Like-named read-outs stand apart in the source and are kept apart here.

Assays:
[1] = test system: MYO3B; settings: concentration: 1 μM, replicates: in singlicate, n = 1
[2] = test system: T1, NDR1; settings: concentration: 1 μM, replicates: in singlicate, n = 1
T1 construct: gene STK38

[3] = test system: NDR2; settings: concentration: 1 μM, replicates: in singlicate, n = 1
[4] = test system: NEK10; settings: concentration: 1 μM, replicates: in singlicate; n = 1
[5] = test system: NEK11; settings: concentration: 1 μM, replicates: in singlicate; n = 1
[6] = test system: NEK1; settings: concentration: 1 μM, replicates: in singlicate, n = 1
[7] = test system: NEK2; settings: concentration: 1 μM, replicates: in singlicate, n = 1
[8] = test system: NEK3; settings: concentration: 1 μM, replicates: in singlicate, n = 1
[9] = test system: NEK4; settings: concentration: 1 μM, replicates: in singlicate; n = 1
[10] = test system: NEK5; settings: concentration: 1 μM, replicates: in singlicate, n = 1
[11] = test system: NEK6; settings: concentration: 1 μM, replicates: in singlicate; n = 1
[12] = test system: NEK7; settings: concentration: 1 μM, replicates: in singlicate, n = 1
[13] = test system: NEK9; settings: concentration: 1 μM, replicates: in singlicate, n = 1
[14] = test system: T2, NIK; settings: concentration: 1 μM, replicates: in singlicate, n = 1
T2 construct: gene MAP3K14

[15] = test system: T3, NIM1; settings: concentration: 1 μM, replicates: in singlicate, n = 1
T3 construct: gene MGC42105

[16] = test system: NLK; settings: concentration: 1 μM, replicates: in singlicate, n = 1
[17] = test system: T4, OSR1; settings: concentration: 1 μM, replicates: in singlicate; n = 1
T4 construct: gene OXSR1

[18] = test system: PAK1; settings: concentration: 1 μM, replicates: in singlicate, n = 1
[19] = test system: PAK2; settings: concentration: 1 μM, replicates: in singlicate, n = 1
[20] = test system: PAK3; settings: concentration: 1 μM, replicates: in singlicate, n = 1
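Further: KINOMEscan kinase panel screen.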

Cc1c2ccc(N(C)c3ccnc(Nc4cccc(S(N)(=O)=O)c4)n3)cc2nn1Cc1ccccc1.Cl.Cl [GW787226]
%Inh [1]: 41%
%Inh [2]: 51%
%Inh [3]: 1%
%Inh [4]: 0%
%Inh [5]: 0%
%Inh [6]: 32%
%Inh [7]: 0%
%Inh [8]: 22%
%Inh [9]: 6%
%Inh [10]: 0%
%Inh [11]: 0%
%Inh [12]: 0%
%Inh [13]: 0%
%Inh [14]: 0%
%Inh [15]: 0%
%Inh [16]: 5%
%Inh [17]: 0%
%Inh [18]: 32%
%Inh [19]: 49%
%Inh [20]: 28%

N#Cc1c(N2CCOCC2)sc(-c2ccn[nH]2)c1-c1ccc(Cl)cc1
%Inh [1]: 32%
%Inh [2]: 7%
%Inh [3]: 0%
%Inh [4]: 4%
%Inh [5]: 0%
%Inh [6]: 9%
%Inh [7]: 0%
%Inh [8]: 23%
%Inh [9]: 0%
%Inh [10]: 0%
%Inh [11]: 17%
%Inh [12]: 0%
%Inh [13]: 0%
%Inh [14]: 8%
%Inh [15]: 54%
%Inh [16]: 0%
%Inh [17]: 0%
%Inh [18]: 10%
%Inh [19]: 17%
%Inh [20]: 27%

Cl.Cl.Cl.Fc1ccc(-c2ncn(C3CCNCC3)c2-c2ccnc(Nc3ccccc3)n2)cc1 [SB-238039]
%Inh ([1]; 1 µM): 20% and 21%
%Inh ([2]; 1 µM): 37% and 6%
%Inh ([3]; 1 µM): 8% and 0%
%Inh [4]: 0%
%Inh [5]: 0%
%Inh ([6]; 1 µM): 15% and 0%
%Inh ([7]; 1 µM): 0% and 2%
%Inh ([8]; 1 µM): 23% and 29%
%Inh [9]: 0%
%Inh ([10]; 1 µM): 0% and 15%
%Inh [11]: 0%
%Inh ([12]; 1 µM): 0% and 24%
%Inh ([13]; 1 µM): 0% and 19%
%Inh ([14]; 1 µM): 5% and 12%
%Inh ([15]; 1 µM): 35% and 19%
%Inh ([16]; 1 µM): 90.5% and 89%
%Inh [17]: 14%
%Inh ([18]; 1 µM): 16% and 0%
%Inh ([19]; 1 µM): 51% and 14%
%Inh ([20]; 1 µM): 43% and 50%

CCc1ccnc(/C=C/c2n[nH]c3cc(Sc4ccccc4C(=O)NC)ccc23)c1
%Inh [1]: 0%
%Inh [2]: 7%
%Inh [3]: 0%
%Inh [4]: 4%
%Inh [5]: 0%
%Inh [6]: 0%
%Inh [7]: 0%
%Inh [8]: 1%
%Inh [9]: 0%
%Inh [10]: 0%
%Inh [11]: 0%
%Inh [12]: 0%
%Inh [13]: 0%
%Inh [14]: 0%
%Inh [15]: 0%
%Inh [16]: 0%
%Inh [17]: 0%
%Inh [18]: 0%
%Inh [19]: 0%
%Inh [20]: 0%

O=C1NC(=O)C(N2CCc3ccccc32)=C1c1cccc(Cl)c1 [SB-408010]
%Inh [1]: 21%
%Inh [2]: 6%
%Inh [3]: 7%
%Inh [4]: 43%
%Inh [5]: 0%
%Inh [6]: 3%
%Inh [7]: 12%
%Inh [8]: 14%
%Inh [9]: 0%
%Inh [10]: 0%
%Inh [11]: 9%
%Inh [12]: 0%
%Inh [13]: 0%
%Inh [14]: 0%
%Inh [15]: 0%
%Inh [16]: 12%
%Inh [17]: 0%
%Inh [18]: 9%
%Inh [19]: 44%
%Inh [20]: 0%

COc1cc2ncn(-c3cc(OCc4sccc4Cl)c(C(N)=O)s3)c2cc1OC [GSK448459]
%Inh [1]: 0%
%Inh [2]: 0%
%Inh [3]: 0%
%Inh [4]: 0%
%Inh [5]: 0%
%Inh [6]: 13%
%Inh [7]: 97.1%
%Inh [8]: 4%
%Inh [9]: 0%
%Inh [10]: 11%
%Inh [11]: 0%
%Inh [12]: 0%
%Inh [13]: 0%
%Inh [14]: 22%
%Inh [15]: 30%
%Inh [16]: 0%
%Inh [17]: 11%
%Inh [18]: 17%
%Inh [19]: 10%
%Inh [20]: 20%

Cc1cccc(-c2nc(-c3ccc(S(C)(=O)=O)cc3)sc2-c2ccncc2)c1
%Inh [1]: 0%
%Inh [2]: 0%
%Inh [3]: 14%
%Inh [4]: 0%
%Inh [5]: 0%
%Inh [6]: 8%
%Inh [7]: 0%
%Inh [8]: 61%
%Inh [9]: 0%
%Inh [10]: 3%
%Inh [11]: 14%
%Inh [12]: 0%
%Inh [13]: 16%
%Inh [14]: 0%
%Inh [15]: 0%
%Inh [16]: 64%
%Inh [17]: 0%
%Inh [18]: 14%
%Inh [19]: 0%
%Inh [20]: 9%

N#Cc1ccc(-c2cc(-c3c[nH]nc3-c3ccccn3)ccn2)cc1 [GW693028]
%Inh [1]: 0%
%Inh [2]: 14%
%Inh [3]: 0%
%Inh [4]: 11%
%Inh [5]: 5%
%Inh [6]: 0%
%Inh [7]: 0%
%Inh [8]: 8%
%Inh [9]: 20%
%Inh [10]: 5%
%Inh [11]: 0%
%Inh [12]: 0%
%Inh [13]: 0%
%Inh [14]: 18%
%Inh [15]: 35%
%Inh [16]: 16%
%Inh [17]: 4%
%Inh [18]: 8%
%Inh [19]: 9%
%Inh [20]: 0%
